Assay results reported in PubChem BioAssay (NCI).
Compounds without any hit were thinned out: in the full panel of roughly 79,000, 15% have a hit. Unmarked numbers belong to inactive results. Calls of active or inactive are those of the source. Cut-off read from the data, not from the text of the source: active = growth inhibition above about 70%; inactive = the rest.

Experiments:
[1] = NCI Yeast Anticancer Drug Screen. Data for the rad50 strain (AID 155);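 note: 0% = growth of vehicle-only cultures of the same strain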; conditions: S. cerevisiae rad50 strain growth inhibition; at 50.0 µM; active compounds read high
Procedure, shortened: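 Vehicle-treated cultures provide the reference for the growth inhibition reported for compound-exposed, repair-deficient yeast.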

[2] = NCI Yeast Anticancer Drug Screen. Data for the mec2-1 strain (AID 157); conditions: S. cerevisiae mec2-1 strain, at 50.0 µM, active compounds read high
Procedure, shortened: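 Mutant yeast (mec2-1) grown with compound; growth inhibition relative to vehicle control reported.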

[3] = NCI Yeast Anticancer Drug Screen. Data for the sgs1 mgt1 strain (AID 161);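 note: 0% = growth of cultures given vehicle only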; conditions: S. cerevisiae sgs1 mgt1 strain, at 50.0 µM, active compounds read high
Procedure, shortened: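 This yeast growth screen uses a strain with defined DNA-repair lesions; compound-treated growth is compared with vehicle-treated growth.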

[4] = NCI Yeast Anticancer Drug Screen. Data for the cln2 rad14 strain (AID 165);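 note: 0% = growth equal to vehicle treated cultures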; conditions: S. cerevisiae cln2 rad14 strain, at 50.0 µM, active compounds read high
Procedure, shortened: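 Readout is yeast growth inhibition versus vehicle-treated controls, using a strain with cln2 and rad14 alterations exposed to compound.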

[5] = NCI Yeast Anticancer Drug Screen. Data for the bub3 strain (AID 167); conditions: S. cerevisiae bub3 mutant strain, at 50.0 µM, active compounds read high
Procedure, shortened: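 Mutant yeast screening strain plus compound; vehicle-treated cultures serve as the 0% inhibition reference.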

[6] = NCI Yeast Anticancer Drug Screen. Data for the mlh1 rad18 strain (AID 175); conditions: S. cerevisiae mlh1 rad18 strain growth inhibition; at 50.0 µM; active compounds read high
Procedure, shortened: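 Genetically defined yeast (DNA repair-deficient) exposed to compounds; growth inhibition determined relative to vehicle.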

Row | Structure (SMILES) | growth inhibition [1] | growth inhibition [2] | growth inhibition [3] | growth inhibition [4] | growth inhibition [5] | growth inhibition [6]
1 | CCCCCCCCCCCCCC/C=N/Nc1ccc([N+](=O)[O-])cc1[N+](=O)[O-] | 21.3% | 24% | 13.5% | 6.25% | -2% | 22.8%
2 | Cn1c(=O)c(Cl)c(N=[N+]=[N-])c2ccccc21 | 45.1% | 37.4% | 44% | 51% | 22% | 30.2%
3 | O=C(O)c1c[nH]c(=O)[nH]c1=O.[Cu+2] | -23.9% | -13% | -12.4% | -44.5% | -40.8% | -21.2%
4 | COC1CC(OC(=O)c2ccccc2)C(OC(=O)c2ccccc2)C(CBr)O1 (stereo not drawn) | 85.3% (active) | 90.2% (active) | 88.6% (active) | 91% (active) | 80.1% (active) | 89.1% (active)
5 | NC(CSC(=O)c1ccccc1)C(=O)O (stereo not drawn) | -14.2% | -3.45% | -19.8% | -2.55% | -30.2% | -19.9%
6 | CCCCOC(=O)c1ccc(NC(=O)Nc2ccc(SC)cc2)cc1 | -4.05% | 1.8% | 19.2% | -8.75% | 19.8% | -13.1%
7 | CC(=O)NC(C=O)C(O)C(O)C(O)CO (stereo not drawn) | -29.4% | -24.8% | -11.1% | -16.2% | -7% | 2.25%
8 | CCc1c(O)c2c(=O)n(C)c(=O)n3c4ccccc4n(c1=O)c23 | 40.4% | 41.4% | 45.7% | 26.8% | 38.9% | 39.8%
9 | Cn1c(=O)c2c(nc(N(CCN(N=O)c3nc4c(c(=O)n(C)c(=O)n4C)n3C)N=O)n2C)n(C)c1=O | -11% | -4.35% | -25.7% | -0.3% | -8.85% | -0.65%
10 | Nc1c(I)cc(C(=O)O)c(O)c1I | 2.45% | -26.6% | -15.3% | 4.65% | -5.75% | -9.15%
11 | N#C/C(=C\c1cccc(N)c1)c1ccccc1 | 45.4% | 57.9% | 73.7% (active) | 30.1% | 88% (active) | 80% (active)
12 | CN(C)C(=S)/N=c1\ssc(=S)n1Cc1cccs1 | -11.1% | -19.5% | -19.6% | 6.75% | -9.4% | 12%
13 | CC(O)CN1c2ccccc2Sc2ccccc21 (stereo not drawn) | -17.4% | -13.7% | -13.2% | -18.2% | -13.8% | 7.55%
14 | NC1C(O)OCC(O)C1O (stereo not drawn) | -0.35% | 9.3% | 10.2% | 7.25% | 19.4% | 23.1%
15 | CCCC(C)C1(CC)NC(C)(C)CC(C)O1 (stereo not drawn) | 2.75% | 0.8% | -5.75% | -29.4% | 4.9% | 1.2%
16 | Cc1cccc(C=NC23CC4CC(CC(C4)C2)C3)c1 | -30.4% | -40.5% | -40.5% | -30.7% | -44.9% | -43.3%
17 | Cc1c(CCO)sc[n+]1CC(=O)c1ccccc1 | -14.5% | -19% | -3.7% | 1.55% | 2.3% | 1%
18 | CN(C)CC1CCC/C1=N/OC(=O)c1ccccc1 (stereo not drawn) | 6.85% | -6.7% | -20% | -17.9% | -6.4% | 16.9%
19 | Brc1cccc2ccc3ccccc3c12 | 23.2% | 19% | 29.1% | 8.25% | 32% | 75.7% (active)

Row | Structure (SMILES) | growth inhibition [1] | growth inhibition [2] | growth inhibition [3] | growth inhibition [4] | growth inhibition [5] | growth inhibition [6]
20 | O=C(O)c1ccncc1C(=O)c1csc2ccccc12 | 7.9% | 14.2% | 27.1% | 22.1% | 30.4% | 19.3%
21 | Nc1cc2c(C3OC(CO)C(O)C3O)[nH]nc2c(=S)[nH]1 (stereo not drawn) | 40.8% | 7.05% | 15.5% | 20.4% | 8.15% | 24.1%
22 | CCN(CC)CCCC(C)Nc1nncc2ccccc12 (stereo not drawn) | -19.2% | -2.1% | 2.55% | -17.3% | -1.3% | -8.95%
23 | CCCCCCCI | -8.9% | 20.9% | 6.9% | -21.6% | 1.65% | 23.8%
24 | COc1cc(C=Nc2ccc3c(c2)OCO3)ccc1OC(=O)c1ccccc1 | 5.3% | 7.6% | 8.35% | 8.25% | 12.9% | -5.5%
25 | O=C(/C=C\c1cccc2ccccc12)c1cccc2ccccc12 | 35.5% | 12.8% | 0.55% | -4.75% | 23.1% | 34.4%
26 | Cc1ccc(NC(=O)Oc2ccccc2C(=O)OCc2ccccc2)cc1 | 5.3% | 7.1% | 6.25% | 20.1% | 8.25% | 1.25%
27 | CN1CCN(c2nc3c(c(=O)n(C)c(=O)n3C)n2C)CC1 | -4.9% | 5.35% | -18.8% | -6.1% | -11% | 6.2%
28 | O=C(O)c1ccccc1Cc1c[nH]c2ccccc12 | -37.3% | 4.95% | -0.8% | -15.3% | 41.3% | -5.05%
29 | CCOC(=O)c1c(-c2ccc(OC)cc2)c(C#N)c(=S)n(C2OC(COC(C)=O)C(OC(C)=O)C(OC(C)=O)C2OC(C)=O)c1-c1ccccc1 (stereo not drawn) | -4.6% | 0.05% | -3.2% | 21.6% | 11.9% | 13.4%
30 | CCOC(=O)Oc1ccc(C(CNC(C)C)OC(=O)OCC)cc1OC(=O)OCC (stereo not drawn) | 38.5% | 2.8% | 25.6% | 9.65% | 4.45% | 32.9%
31 | O=C(Nc1ccc(S(=O)(=O)Nc2nccs2)cc1)c1cccnc1Nc1cccc(Cl)c1 | 36.6% | 8.5% | 22.2% | 1.15% | 13.4% | 61.2%
32 | COc1ccc2c(ccc3[nH]c4c(C)cnc(NCCCN(C)C)c4c32)c1 | -16.6% | -7.6% | -2.7% | -3.55% | 4.05% | -7.85%
33 | C/C(=N\n1c(-c2ccccc2)nc2ccccc2c1=O)c1ccc(C)cc1 | 5.25% | 7.8% | -2.7% | 1.5% | 4.95% | -1.75%
34 | COc1ccc2c(c1)[n+](=O)c(C(=O)C/C(=N/OCCCc1ccccc1)C(=O)NC13CC4CC(CC(C4)C1)C3)c(C)n2[O-] | -1.3% | -3.2% | -19.4% | 17.1% | 3.85% | -4.6%
35 | COc1ccc(NC(C)=O)c(C(=O)CCNC(C)=O)c1 | -5.85% | -15.4% | -31.1% | -7.4% | -40% | -23.4%
36 | COc1cc(/C=C2/C(=O)N(C(=O)c3ccccc3O)N=C2C)ccc1O | -6.55% | -10.3% | -9.4% | 9.75% | 1.65% | -13.9%
37 | CC(C)(C)c1cc(C2OC(N)=C(O)C2=O)cc(C(C)(C)C)c1O (stereo not drawn) | 13.4% | 11.1% | 24.7% | 13.8% | 5.4% | 32.2%
38 | C/C(=N/C(=O)NN)c1ccc(Cl)cc1 | 34.2% | -7.9% | 42.9% | 2.35% | 37.2% | 31.9%
